Compound activity: PubChem BioAssay, several laboratories
Sampled rows, rich in hits. Any-hit rate of the full collection: about 3.1%.
EP2 mod – EP2 receptor (human) modulation | P43116 | EP2-expressing cells, cAMP HTRF FRET, PGE2 co-stimulation | induction, % at 25 µM | 260,000 tested, 0.83% active;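 active = compounds whose cAMP rise, as percent of the full-agonist control response, exceeds 60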;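 also: rat C6 glioma line stably carrying human EP2 under a CMV promoter; the protocol text gives 20 µM as final concentration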
Target sequence (P43116 whole entry, looked up): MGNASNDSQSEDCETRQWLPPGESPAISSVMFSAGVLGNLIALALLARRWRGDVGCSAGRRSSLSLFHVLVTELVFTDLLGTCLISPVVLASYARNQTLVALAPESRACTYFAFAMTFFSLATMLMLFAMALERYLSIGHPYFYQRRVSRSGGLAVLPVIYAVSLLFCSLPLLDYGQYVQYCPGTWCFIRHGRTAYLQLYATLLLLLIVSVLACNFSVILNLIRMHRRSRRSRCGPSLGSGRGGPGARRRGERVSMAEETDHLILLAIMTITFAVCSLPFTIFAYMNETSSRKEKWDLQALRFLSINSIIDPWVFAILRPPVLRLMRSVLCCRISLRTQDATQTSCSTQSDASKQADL
KCC2 mod – modulators of human KCC2 chloride dependent transport; Q9H2X9; KCC2 cells, thallium flux FluoZin-2 fluorescence; B-score of Tl+ flux slope (higher = more flux/activation; lower = inhibition) at 10 µM; 190,000 tested, 2.2% active;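 active = thallium flux slope and its plate-corrected score both differing from the plate sample mean at a set confidence after two filtering rounds, in either direction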;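 also: slope of fluorescence scaled to starting intensity during 10 to 20 s after thallium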
S1P3 antagonist – antagonists of human S1P3 receptor. 170,000 tested, 0.27% active. inhibition, % at 4.98 µM. AID 485. Q99500. CHO S1P3 NFAT-BLA reporter, FRET fluorescence, antagonist mode;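 active = inhibition above the plate cutoff, the mean inhibition of test wells on that plate plus 3 SD, cut at about 28% in these data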;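 also: cells challenged with S1P at its EC80 of 0.8 µM; blue over green emission ratio from cleaved BLA substrate after 4 h stimulation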
Target sequence (Q99500 whole entry, looked up): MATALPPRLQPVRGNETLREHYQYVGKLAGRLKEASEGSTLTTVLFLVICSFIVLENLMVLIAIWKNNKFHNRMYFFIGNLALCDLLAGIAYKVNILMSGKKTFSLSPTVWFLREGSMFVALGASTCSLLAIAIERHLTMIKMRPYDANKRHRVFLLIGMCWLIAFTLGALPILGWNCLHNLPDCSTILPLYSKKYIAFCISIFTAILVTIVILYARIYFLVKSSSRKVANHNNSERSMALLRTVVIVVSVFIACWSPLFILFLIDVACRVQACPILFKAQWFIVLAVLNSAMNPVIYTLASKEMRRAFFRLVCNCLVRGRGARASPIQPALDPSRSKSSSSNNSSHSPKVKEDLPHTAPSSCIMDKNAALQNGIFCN
PGE2 EP2 inh – inhibitors of human EP2 prostaglandin E2 receptor | C6 glioma cells expressing human EP2, cAMP TR-FRET; cells stimulated with saturating PGE2 | AID 1422 | 260,000 tested, 0.52% active | inhibition, % at 25 µM;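 active = percent inhibition above 40 after rounding to a whole number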;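 also: rat C6 glioma host cells with rolipram phosphodiesterase inhibitor present; the protocol text gives 20 µM as final concentration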
EP2 confirm – human EP2 receptor cAMP induction, negative in counter-screens; C6 glioma EP2 cells, cAMP HTRF induction; plus low (about EC15) PGE2 agonist; 1,300 tested, 47% active; calls only at 20 µM (by protocol); shares compounds with EP2 mod;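 active = cAMP induction above 50% in the main assay while under 30% in all four parallel counter assays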;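 also: rat C6 glioma cells stably expressing human EP2 receptor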
Of the large screens only hits and unclear results are named; the others gave an inactive call (follow-up assays come after a bar, where shown); ! = a repeat was not active.

CC1=CC2=NC(=O)CC(C)(C(=O)NCCCN3CCCc4ccccc43)N2C=C1 (configuration not stated)	none (no result: KCC2 mod, S1P3 antagonist)
CC(=O)Nc1nnc(-c2ccc3c(c2)CCCC3)o1	none
COc1ccc(C(=O)NCC(=O)n2nc(C)cc2C)cc1OC	EP2 mod 66 (no result: S1P3 antagonist) | EP2 confirm inactive
O=C(c1ccco1)N(Cc1cccc([N+](=O)[O-])c1)c1ccc(Br)cc1	EP2 mod 66 | EP2 confirm active
O=C(c1ccco1)N(Cc1ccc([N+](=O)[O-])cc1)c1ccc(Br)cc1	none (no result: S1P3 antagonist)
Cc1cc(NC(=O)c2cc(-c3ccncc3)nc3c(C)cccc23)no1	EP2 mod 65 (no result: KCC2 mod) | EP2 confirm inactive
CCN(CC)c1ccc(/C=C2\C(=O)c3ccc(C(=O)O)cc3C2=O)cc1	EP2 mod 74 | EP2 confirm active
Cc1noc(C)c1CSc1ncnc2sc3c(c12)CCC(C)C3 (configuration not stated)	EP2 mod 70 | EP2 confirm inactive
COc1cc2cc(C(c3nnnn3Cc3ccc(F)cc3)N3CCC(C)CC3)c(=O)[nH]c2cc1OC (configuration not stated)	none (no result: KCC2 mod, S1P3 antagonist)
Nc1cc(Cl)ccc1Oc1ccc(Cl)cc1	EP2 mod 66 (no result: S1P3 antagonist) | EP2 confirm inactive
Cc1ccc(C)n1-c1ccc(N(C)C)cc1	EP2 mod 66 | EP2 confirm inactive
Cc1cc(C)n(C(=O)/C(C#N)=N\Nc2ccccc2[N+](=O)[O-])n1	none
COc1ccc(NC(=S)Nc2ccccc2OC)c(OC)c1	none
COc1ccc(CSC2=C(C#N)C(=O)NC3(CCCCC3)S2)cc1	none (no result: KCC2 mod, S1P3 antagonist) | EP2 confirm inactive
Cc1cc(Nc2ccc(Br)cc2)n2nc(C)nc2n1	EP2 mod 88 | EP2 confirm inactive
c1ccc(Oc2nc3ccccc3n3cccc23)cc1	EP2 mod 65 (no result: KCC2 mod, S1P3 antagonist) | EP2 confirm inactive
Cc1ccc(/C=C/C(=O)c2cc(Br)ccc2OC(=O)c2ccco2)cc1	none (no result: S1P3 antagonist)
CN1[C@@H](C(=O)Nc2cccnc2Cl)C[C@@H](c2cccs2)NS1(=O)=O	none (no result: KCC2 mod, S1P3 antagonist, PGE2 EP2 inh)
CN1CCc2c(sc3nc(NN)n(-c4ccccc4)c(=O)c23)C1	none (no result: KCC2 mod, S1P3 antagonist)
C/C(=N\N(Cc1ccccc1)c1ccccc1)c1cccnc1	EP2 mod 70 | EP2 confirm inactive
O=c1cc(N2CCCCC2)c(-c2ccccc2)nn1Cc1c(Cl)cccc1Cl	EP2 mod 80 (no result: S1P3 antagonist) | EP2 confirm active
O=C(NC(=S)N1CCN(c2ccc([N+](=O)[O-])cc2)CC1)c1ccccc1Cl	none
C=CCCC1(C)C(=O)N(c2ccccc2)c2ccccc21 (configuration not stated)	EP2 mod 77 | EP2 confirm active
CCOC(=O)c1c(NC(=S)Nc2ccccc2)sc2c1CCN(CC)C2	none (no result: S1P3 antagonist)
Cc1cc(C)c(C#N)c(Oc2ccccc2Br)n1	EP2 mod 70 | EP2 confirm inactive
CCOC(=O)c1cnc2ccc(OCC)cc2c1N(C)Cc1ccccc1	EP2 mod 90 | EP2 confirm active
Cc1csc(NC(=O)CSc2nnc(-c3ccco3)n2C)n1	none
CN(C)CCCNC(=S)N(Cc1cc2cc3c(cc2[nH]c1=O)OCO3)C1CCCC1	none (no result: KCC2 mod, S1P3 antagonist)
Cc1cc(C)c(S(=O)(=O)N(C2=NCCS2)S(=O)(=O)c2c(C)cc(C)cc2C)c(C)c1	EP2 mod 71 (no result: S1P3 antagonist) | EP2 confirm inactive
Cc1ccc(S(=O)(=O)c2c(C)cc(C)nc2N2CCCCC2)cc1	EP2 mod 70 | EP2 confirm active
CN(c1ccccc1)S(=O)(=O)c1ccc(NC(=O)c2ccc(-c3ccccc3)cc2)cc1	none (no result: S1P3 antagonist)
CCSc1cc(N2CCOCC2)nc(-c2ccccc2)n1	EP2 mod 65 | EP2 confirm active
CNC(=S)N(Cc1ccc(F)cc1)Cc1cc2cc(OC)ccc2[nH]c1=O	none (no result: KCC2 mod, S1P3 antagonist)
Nc1ccc2nc(C3CC3)n(Cc3ccc(Cl)cc3)c(=O)c2c1	none (no result: KCC2 mod, S1P3 antagonist)
CCOC(=O)Cc1csc(NC(=O)c2cc(=O)c3ccccc3o2)n1	EP2 mod 84 | EP2 confirm active
COc1cc2c(cc1OC)CN(c1ccc(-c3ccccc3OC)nn1)CC2	EP2 mod 65! | EP2 confirm inactive
O=C(NCCO)C(=O)c1c(-c2ccc(Cl)cc2)cc2ccccn12	none
O=c1[nH]c(CSc2nc(-c3ccccc3)cs2)nc2ccccc12	none
Cc1ccc(-c2c(C(=O)Nc3ccccc3)c(C)[nH]c(=S)c2C#N)o1	none (no result: KCC2 mod, S1P3 antagonist)
Cc1nc(N)ncc1C(=O)N1CCC(CCc2ccccc2C(F)(F)F)CC1	none (no result: KCC2 mod, S1P3 antagonist)
CCOC(=O)c1c(-c2ccc(OC)c(OC)c2)csc1NC(=O)CC	none (no result: KCC2 mod, S1P3 antagonist)
COc1cc(OC)c2c(OC)c(-c3ccc4c(c3)OCO4)c(=O)oc2c1	EP2 mod 62 (no result: KCC2 mod, S1P3 antagonist) | EP2 confirm inactive
Cc1ccc(N2C(=O)C(F)(F)C2c2ccccc2)cc1 (configuration not stated)	none
CCc1cc2cc(C)cc(C)c2nc1SCC(=O)N1CCCC1	EP2 mod 82 (no result: KCC2 mod, S1P3 antagonist) | EP2 confirm inactive
CCCCOc1ccc(-c2c(C(=O)Nc3ccccc3)c(C)[nH]c(=S)c2C#N)cc1	EP2 mod 73 | EP2 confirm inactive
CC1CCc2c(sc(N)c2C(=O)OC(C)C)C1 (configuration not stated)	EP2 mod 68 (no result: S1P3 antagonist) | EP2 confirm inactive
O=C(O)CCCCCCCCCCCc1ccccc1	EP2 mod 78 | EP2 confirm active
Cc1ccc(CN2C(=O)/C(=C\c3ccc(C(=O)NCc4cccnc4)cc3)Oc3ccccc32)cc1	EP2 mod 85 | EP2 confirm active
Brc1ccc(-c2cn3nc4c(nc3n2)CCCC4)cc1	none (no result: KCC2 mod, S1P3 antagonist)
Cc1cc(C)nc(SCc2nnc(SCC#N)n2-c2cccc(Cl)c2)n1	none | EP2 confirm inactive
CCCc1nnc(NC(=O)c2cccnc2)s1	none
COCCCN1C(=O)C(O)=C(C(=O)c2ccco2)C1c1ccc(C(C)C)cc1 (configuration not stated)	none (no result: KCC2 mod, S1P3 antagonist)
O=C(/C(=C/O)N=Nc1ccccc1Cl)c1ccccc1	EP2 mod 69 | EP2 confirm active
Cc1ccc(-c2cc3nn(-c4ccccc4)c(N)c3c(=O)o2)cc1	EP2 mod 66 (no result: S1P3 antagonist) | EP2 confirm inactive
CC(C)(C)n1nnnc1C(c1ccncc1)N(Cc1ccccc1)Cc1ccco1 (configuration not stated)	EP2 mod 71 (no result: S1P3 antagonist) | EP2 confirm inactive
COc1cc(/C=C\c2nc(O)c([N+](=O)[O-])c(=O)[nH]2)cc(OC)c1	none (no result: KCC2 mod, S1P3 antagonist)
Cc1noc(C)c1CSc1ncnc2sc3c(c12)CCC3	EP2 mod 68 | EP2 confirm inactive
C=CCn1c(-c2csc3c2CCC(C)C3)n[nH]c1=S (configuration not stated)	none
CCOC(=O)c1c(-c2ccc(-c3ccccc3)cc2)csc1NC(=O)CCN1CCOCC1	EP2 mod 73 | EP2 confirm active
CCCC(=O)N1CCCC(c2nc(-c3cccs3)no2)C1 (configuration not stated)	EP2 mod 76 (no result: S1P3 antagonist) | EP2 confirm inactive
Cn1nc(-c2ccccc2)c(-c2nc(-c3cccc(C(F)(F)F)c3)no2)c1Cl	none (no result: S1P3 antagonist) | EP2 confirm inactive
Cc1ccc2[nH]c(C)c(/C=N/Nc3nc4ccccc4s3)c2c1	none (no result: S1P3 antagonist)
CCN(CC)c1c([N+](=O)[O-])c(=O)n(C)c2ccccc12	none
Fc1ccc(C(c2ccc(F)cc2)N2CCN(C/C=C/c3ccccc3)CC2)cc1	none | EP2 confirm inactive
C(=N\N(Cc1ccccc1)c1ccccc1)/c1cccnc1	EP2 mod 70 | EP2 confirm active
